Our source for the Potency values is PubChem BioAssay AID504834 (National Center for Advancing Translational Sciences (NCATS), 2011).

Molecules are shown by their SMILES. Among all 320,000 compounds or so, about 22,000 (6.9%) were called active. Roughly 27% stayed inconclusive and do not appear here. The call rests on the fitted dose curve; in most records, active means well fitted inhibition curve with a large enough effect; inconclusive means small, poorly fitted or top-dose-only effect, or another doubt; inactive means no such curve, though single readings can be large or run the other way. Shown is part of a subset that was picked to be rich in actives. Where a call stands in place of a potency, no number is given.
Potency means the concentration at half of the fitted maximal effect.

This assay in a line: Primary qHTS for delayed death inhibitors of the malarial parasite plastid, 96 hour incubation. Conditions: P. falciparum luciferase reporter growth; series mostly up to 28.7 µM. Put shortly:
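Plates of compound plus infected erythrocytes (2% hematocrit, 0.05% parasitemia final) incubate 96 hours, 37 C, 5% CO2. Detection reagent added; reduced luminescence from the parasites' luciferase reporter flags inhibition.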
Consider `O=[N+]([O-])c1ccc(C=Nc2ccc(Cl)cc2Cl)s1`, for which the Potency result is “inactive”. The same measure for `NC(=O)C1CCN(c2nc(-c3cccc(F)c3)cs2)CC1`: “inactive”; for `CCOC(=O)C1=C(C)Nc2sc(C(=O)c3ccc(Br)cc3)c(N)c2C1c1ccc(C(=O)OC)cc1` (stereo not given): 6.57 µM (active). The result for `CC(=O)Nc1ccc(NC(=O)CSC2=NS(=O)(=O)c3ccccc3N2)cc1` reads “inactive”. The result for `Cc1c(OC(C)C(=O)N[C@@H](Cc2ccccc2)C(=O)O)ccc2c3c(c(=O)oc12)CCCC3` (stereo not given in full) reads “inactive”. For `CCC1(c2ccccc2)NC(=O)N(CC(=O)c2ccc3c(c2)OCO3)C1=O` (stereo not given), the Potency entry is “inactive”. The result for `CC(=O)c1ccc2c(ccc3ccccc32)c1` reads “inactive”. `CN(C)S(=O)(=O)c1ccc(N2CCCC2)c(C(=O)Nc2cccc(F)c2)c1`: the Potency result was “inactive”. The result for `CC(C)(C)c1nc(NCC2CCCO2)c2nnn(Cc3ccccc3)c2n1` (stereo not given) reads “inactive”.

Consider `Cc1nn(CC(=O)N2CCCCC2)c(=O)c2nn(-c3ccccc3)c(C)c12`, for which the Potency result was “inactive”. The same measure for `CN(Cc1cccnc1)C(=O)c1cc(COc2ccc3ncccc3c2)on1`: “inactive”; for `CS(=O)(=O)N1CCN(C(=O)c2cc3ccccc3oc2=O)CC1`: “inactive”. The same measure for `COc1ccc(CCNC(=O)CSc2nnc(-c3cccc(F)c3)o2)cc1OC`: “inactive”; for `CC(OC(=O)CCCc1c[nH]c2ccccc12)C(=O)Nc1ccc(S(N)(=O)=O)cc1` (stereo not given): “inactive”. The result for `CC(=O)c1sc(N)nc1C` reads “inactive”; that for `O=C(CCN1C(=O)C2C3CCC(C3)C2C1=O)Nc1ccc(Cl)cc1Cl` (stereo not given), 7.38 µM (active). In the case of `CCOc1ccc(NC(=O)c2ccc(NC(=O)C3CCCO3)cc2)cc1` (stereo not given), the Potency result is “inactive”. The result for `CCOC(=O)c1c(C)n(C)c2ccc(OC)c(NS(=O)(=O)CC)c12` reads “inactive”; that for `COc1ccc(S(=O)(=O)N2CCC(C(=O)N3CCCC3)CC2)cc1C`, “inactive”; that for `CC1=CC(C)(C)NC(=S)N1NC(=O)c1ccccc1Cl`, “inactive”.

On to `O=C(Cc1ccccc1)N1CCN(C2CCCCCC2)CC1`, for which the Potency result is “inactive”.

For the molecule `O=C(CN1CCN(c2ccc(Cl)cc2)CC1)c1ccccc1`, the Potency entry was “inactive”.

On to `Cc1ccc(N(CC(=O)NCC2CCCO2)C(=O)CNS(=O)(=O)c2ccc(Cl)cc2)cc1` (stereo not given), for which the Potency entry was “inactive”. Turning to `O=C(CN1CCCCCC1)Nc1ccc(Br)cc1Br`, the Potency result was “inactive”.

With `Cc1ccsc1C(=O)NC1CCCCC1C` (stereo not given), the Potency result was “inactive”. The same measure for `Cc1ccc(CN(CC(=O)NCC2CCCO2)S(=O)(=O)c2ccc(C)cc2)cc1` (stereo not given): “inactive”; for `CCc1nnc(NC(=O)CCC(=O)N2CCN(c3cc(C)ccc3C)CC2)s1`: “inactive”; for `CC1=C(C(=O)OCc2ccccc2)C(c2ccc(C(F)(F)F)cc2)NC(=O)N1CCCCCC(=O)O` (stereo not given): 13.1 µM (active).

Take `COC(=O)c1sc(NC(=S)NC(=O)c2ccc(C)cc2)nc1C`: the Potency result is “inactive”. The same measure for `CCOc1ccc(CN(C)C(=O)c2ccc(=O)[nH]c2)cc1`: “inactive”. The same measure for `Cc1ccc(N2CC(C(=O)Nc3ccc(S(=O)(=O)N4CCCC4)cc3)CC2=O)cc1C` (stereo not given): “inactive”; for `CCN(CCNC(=O)C1=C(C)C(=O)OC12CCC(C)CC2)c1ccccc1` (stereo not given): “inactive”; for `Cc1cccc(NC(=S)N2CCC(O)CC2)c1C`: “inactive”. The result for `COc1ccc2ccccc2c1/C=N/NC(=O)c1cc(C)[nH]n1` reads “inactive”; that for `Cc1cc(C)n(S(=O)(=O)c2cccc([N+](=O)[O-])c2)n1`, “inactive”; that for `Cn1cccc1C(=O)NNC(=O)COc1ccc(Br)cc1`, “inactive”. `Nc1nnc(SCC(=O)NCC(=O)Nc2ccc(F)c(F)c2F)s1`: the Potency entry is “inactive”.

For the molecule `CC(C)[C@@H](C(=O)O)N(Cc1cccc(CN([C@H](C(=O)O)C(C)C)S(C)(=O)=O)c1)S(C)(=O)=O`, the Potency entry is “inactive”. The result for `Cc1ccc(Cn2c(C)c3cnn(CC(=O)NCc4ccccn4)c(=O)c3c2C)cc1` reads “inactive”; that for `Cc1ccc(S(=O)(=O)N(C)CC(=O)OCC(=O)Nc2ccccc2)cc1`, “inactive”; that for `O=C(O)c1ccccc1NC(=S)NC(NC(=O)c1ccccc1[N+](=O)[O-])C(Cl)(Cl)Cl` (stereo not given), 13.1 µM (active). The result for `O=S(=O)(c1ccc(-c2ccno2)s1)N1CCCCC1` reads “inactive”; that for `Cc1ccc(-c2nc(CS(=O)(=O)CC(=O)NCc3ccc4c(c3)OCO4)c(C)o2)cc1`, 14.7 µM (active); that for `CCc1ccc(NC(=O)Cn2nc(C)c([N+](=O)[O-])c2C)cc1`, “inactive”.

In the case of `Cc1ccc2nc(N3C(=O)C(O)=C(C(=O)c4ccco4)C3c3cccc(O)c3)sc2c1` (stereo not given), the Potency is 9.28 µM (active). The result for `Cc1ccc(-c2cc(C(=O)NN)n[nH]2)o1` reads “inactive”; that for `C/C(=N\Nc1nc(Nc2ccccc2)nc(N2CCOCC2)n1)c1cccs1`, “inactive”. The result for `CCC(C)(C)NC(=O)CN(C(=O)CCC(=O)Nc1nccs1)c1ccc2c(c1)OCO2` reads “inactive”. The result for `Cc1ccc2nc(SCC(=O)N3CC(C)OC(C)C3)nc(=O)n2c1` (stereo not given) reads “inactive”.

Turning to `O=C(Nc1cccc(Br)c1)c1ccc2snnc2c1`, the Potency entry was “inactive”. The same measure for `CCN(CC)C(=O)N1CCN(C(=O)c2ccc(C)cn2)CC1`: 11.7 µM (active); for `COc1ccc(C(CC(=O)O)NC(=O)Cc2ccccc2)cc1` (stereo not given): 2.94 µM (active). Consider `O=C(O)CSCC(=O)Nc1ccc(C(F)(F)F)cc1`, for which the Potency entry is “inactive”. The result for `COc1ccc(NC(=O)Nc2ccc3nsnc3c2)cc1` reads “inactive”; that for `Cc1cc(C)cc(NC(=S)NC2CC3CCCC(C2)N3Cc2cccs2)c1` (stereo not given), 2.33 µM (active). The result for `Cc1ccc(-n2c(SCC(=O)NCc3ccc4c(c3)OCO4)nnc2-c2cccnc2)c(C)c1` reads 9.28 µM (active); that for `C=CCNC(=O)c1ccc2c3n(nc2c1)-c1ccc(C)cc1CO3`, “inactive”. The result for `CCn1c(CC(=O)Nc2ccc(C)cc2)nnc1SCC(=O)Nc1nc(C)cs1` reads “inactive”; that for `Cc1ccc(S(=O)(=O)N2CCN(C(=O)c3ccc(-n4cncn4)c([N+](=O)[O-])c3)CC2)cc1`, “inactive”; that for `CC(C)C(c1nnnn1C1CCCCC1)N1CCN(C(=O)c2ccco2)CC1` (stereo not given), “inactive”. Consider `CN(CC1CCCN(CCc2cccc(C(F)(F)F)c2)C1)C(=O)c1ccc2nc[nH]c2c1` (stereo not given), for which the Potency entry was “inactive”.

Consider `Cc1ccc(CNC(=O)Cn2c(=O)c3sccc3n(Cc3cccc([N+](=O)[O-])c3)c2=O)cc1`, for which the Potency is 8.28 µM (active). The same measure for `COc1ccc(CCNC(=O)NS(=O)(=O)c2ccc(C)cc2)cc1OC`: “inactive”; for `O=C(Nc1cccc(NC(=O)c2ccccc2[N+](=O)[O-])c1)c1ccccc1Cl`: “inactive”. The same measure for `COc1ccc(-c2nc(SCC(=O)N3CCCC3)n[nH]2)cc1`: “inactive”.
